Reference: PubChem BioAssay (NCATS)
Results filed as inconclusive are left out. Active and inactive are the calls of the source. Calls come from the whole dose curve; as a rule, active = well fitted curve in the direction sought with a large enough effect; inconclusive = small, poorly fitted or top-dose-only effect, or another doubt; inactive = no such curve, though single readings can be large; an effect the other way counts as inactive or inconclusive.

Assays:
[1] = test system: CRL-7250; assay: Cytotoxic Profiling of Annotated Libraries Using Quantitative High-Throughput Screening (AID 1296008); conditions: Five cell lines viability, CellTiter-Glo ATP luminescence, 48-72 h; max response: stronger effect = lower value; note: nearly all actives have a fitted effect of over 60% in size; for max response: % is set by controls: 0 for no effect and ±100 for the full control effect
How it was run: (§1)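 Compounds were pin-transferred onto cells and incubated 48 or 72 hr at 37 degree Celsius, 95% humidity. CellTiter-Glo was added, plates sat 10 min at room temperature, then ATP-coupled luminescence was imaged as the viability read-out.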

[2] = test system: HEK293; assay: as above; conditions: Five cell lines viability, CellTiter-Glo ATP luminescence, 48-72 h; max response: stronger effect = lower value
How it was run: as §1

[3] = test system: HaCat; assay: as above; conditions: Five cell lines viability, CellTiter-Glo ATP luminescence, 48-72 h; max response: stronger effect = lower value
How it was run: as §1

[4] = test system: KB-3-1; assay: as above; conditions: Five cell lines viability, CellTiter-Glo ATP luminescence, 48-72 h; max response: stronger effect = lower value
How it was run: as §1

[5] = test system: NIH3T3; assay: as above; conditions: Five cell lines viability, CellTiter-Glo ATP luminescence, 48-72 h; max response: stronger effect = lower value
How it was run: as §1

[6] = test system: HACAT; assay: qHTS assay to identify novel small-molecules to repurpose for Merkel cell carcinoma treatment (AID 1296009); conditions: MCC and control cell lines, CellTiter-Glo viability, 72 h; at 44.8 µM (top of the series) unless noted; note: nearly all actives have a fitted effect of over 60% in size
How it was run: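 Viability readout: ATP luminescence (CellTiter-Glo) after 72 hr drug exposure at 37 degree celsius. Dose-response format was 8 points for NPC and 11 points for MIPE; data normalized to in-plate controls.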

[7] = test system: C33A; assay: Primary qHTS to identify gynecologic anti-cancer compounds using libraries of approved drugs and bioactive compounds (AID 1345084); conditions: Gynecologic cancer cell panel viability, ATPlite luminescence, 48 h; series mostly up to 57.5 µM; note: % is set by controls: 0 for no effect and ±100 for the full control effect; nearly all actives have a fitted effect of over 55% in size
How it was run: (§2)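 Cells, 1,000 per well, were allowed to settle for 16 h at 37 C before compound addition. Five concentrations were tested for 48 h, and viability was read by ATPlite luminescence after 15 min at room temperature.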

[8] = test system: CAOV3; assay: as above; conditions: Gynecologic cancer cell panel viability, ATPlite luminescence, 48 h; series mostly up to 57.5 µM
How it was run: as §2

[9] = test system: CASKI; assay: as above; conditions: Gynecologic cancer cell panel viability, ATPlite luminescence, 48 h; series mostly up to 57.5 µM
How it was run: as §2

[10] = test system: Es-2; assay: as above; conditions: Gynecologic cancer cell panel viability, ATPlite luminescence, 48 h; series mostly up to 57.5 µM
How it was run: as §2

[11] = test system: HeLa; assay: as above; conditions: Gynecologic cancer cell panel viability, ATPlite luminescence, 48 h; series mostly up to 57.5 µM
How it was run: as §2

[12] = test system: Hek293T; assay: as above; conditions: Gynecologic cancer cell panel viability, ATPlite luminescence, 48 h, control line for the selectivity index; series mostly up to 57.5 µM
How it was run: as §2

[13] = test system: JEG-3; assay: as above; conditions: Gynecologic cancer cell panel viability, ATPlite luminescence, 48 h; series mostly up to 57.5 µM
How it was run: as §2

[14] = test system: OV90; assay: as above; conditions: Gynecologic cancer cell panel viability, ATPlite luminescence, 48 h; series mostly up to 57.5 µM
How it was run: as §2

[15] = test system: PA-1; assay: as above; conditions: Gynecologic cancer cell panel viability, ATPlite luminescence, 48 h; series mostly up to 57.5 µM
How it was run: as §2

CCC(C)(C)C1CCc2c(sc(NC(=O)c3ccc(Br)cc3)c2C#N)C1 (stereo not given)
inactive: max response [1] -2.34% | max response [2] 2.37% | outcome [3] | outcome [4] | max response [5] 3.88% | outcome [6] | Potency [7] | Potency [8] | outcome [9] | Potency [10] | Potency [11] | Potency [12] | Potency [13] | Potency [14] | Potency [15]

CCCC(C(=O)O)c1c(C)nc2ccc(Cl)cc2c1-c1ccccc1 (stereo not given)
inactive: max response [1] 3.26% | max response [2] -5.83% | outcome [3] | max response [4] 2.25% | max response [5] 1.27% | outcome [6] | Potency [7] | Potency [8] | outcome [9] | Potency [10] | Potency [11] | Potency [12] | Potency [13] | Potency [14] | Potency [15]

C=C(CO)C(=O)O[C@H]1C[C@@]23O[C@@H]2CC/C(=C/[C@H]2OC(=O)C(=C)[C@H]12)CO[C@H]3O
inactive: outcome [1] | max response [2] -24.8% | outcome [3] | outcome [4] | max response [5] 2.84% | outcome [6] | Potency [7] | Potency [8] | outcome [9] | Potency [10] | Potency [11] | Potency [12] | Potency [13] | Potency [14] | Potency [15]

CCOC(=O)COc1ccc2c(c1)C[C@@H](NC[C@H](O)c1cccc(Cl)c1)CC2
inactive: outcome [1] | max response [2] 4.31% | outcome [3] | max response [4] 7.38% | max response [5] 1.73% | outcome [6] | Potency [7] | Potency [8] | outcome [9] | Potency [10] | Potency [11] | Potency [12] | Potency [13] | Potency [14] | Potency [15]

C[C@@H]1O[C@@H](OC2C(O[C@H]3[C@H](O[C@H]4CC[C@@]5(C)C(CC[C@]6(C)C5CC=C5C7CC(C)(C)CC(O)[C@]7(C)CC[C@]56C)C4(C)C)O[C@H](C(=O)O)[C@@H](O)[C@@H]3O)OC(CO)C(O)C2O)[C@H](O)[C@H](O)[C@H]1O (stereo not given in full)
inactive: max response [1] 4.13% | max response [2] -5.35% | outcome [3] | max response [4] 3.37% | max response [5] 1.38% | outcome [6] inactive [at 9.27 µM] | activity change, negative = cytotoxicity [7] 9.23% [at 11.6 µM] | activity change, negative = cytotoxicity [8] 0.0107% [at 11.6 µM] | activity change, negative = cytotoxicity [9] 13.1% [at 11.6 µM] | activity change, negative = cytotoxicity [10] 2.61% [at 11.6 µM] | activity change, negative = cytotoxicity [11] 3.53% [at 11.6 µM] | activity change, negative = cytotoxicity [12] 5.4% [at 11.6 µM] | activity change, negative = cytotoxicity [13] 7.17% [at 11.6 µM] | activity change, negative = cytotoxicity [14] 7.68% [at 11.6 µM] | activity change, negative = cytotoxicity [15] 0.277% [at 11.6 µM]

CC1CCC2(C)CCC3(C)C(=CCC4C5(C)CCC(O)C(C)(C(=O)O)C5CCC43C)C2C1C (stereo not given)
inactive: outcome [1] | max response [2] -6.34% | outcome [3] | max response [4] 8.86% | max response [5] 4.66% | outcome [6] inactive [at 17.4 µM] | Potency [7] | Potency [8] | outcome [9] | Potency [10] | Potency [11] | Potency [12] | Potency [13] | Potency [14] | Potency [15]

CCc1nnc(NS(=O)(=O)c2ccc(NC(=S)NC(=O)/C=C/c3ccc(F)cc3)cc2)s1
inactive: outcome [1] | max response [2] -0.631% | outcome [3] | outcome [4] | outcome [5] | outcome [6] | Potency [7] | Potency [8] | outcome [9] | Potency [10] | Potency [11] | Potency [12] | Potency [13] | Potency [14] | Potency [15]

COc1ccc(/C=C/C(=O)O[C@@H]2[C@@H](O)[C@@H](O)[C@H](O[C@H]3[C@@H]4C=CO[C@@H](O[C@@H]5O[C@H](CO)[C@@H](O)[C@H](O)[C@H]5O)[C@@H]4[C@@]4(CO)O[C@@H]34)O[C@H]2C)cc1
inactive: max response [1] -8.85% | max response [2] -4.15% | outcome [3] | max response [4] 1.26% | max response [5] 0.471% | outcome [6] inactive [at 17.4 µM] | Potency [7] | Potency [8] | outcome [9] | Potency [10] | Potency [11] | Potency [12] | Potency [13] | Potency [14] | Potency [15]

CC1(C)CC[C@]2(C(=O)O)CC[C@]3(C)C(=CCC4[C@@]5(C)C[C@@H](O)[C@H](O)[C@@](C)(CO)C5CC[C@]43C)C2C1 (stereo not given in full)
inactive: outcome [1] | max response [2] 2.88% | outcome [3] | max response [4] -4.17% | max response [5] -3.06% | outcome [6] inactive [at 17.4 µM] | Potency [7] | Potency [8] | outcome [9] | Potency [10] | Potency [11] | Potency [12] | Potency [13] | Potency [14] | Potency [15]

C=C1CC2C3(C)C(O)CC(=O)C(C)(C)C3C(O)C(OC(C)=O)C2(C)C2C(=O)OC(C)(C(=O)OC)C(=O)C12C (stereo not given)
inactive: outcome [1] | max response [2] -2.76% | outcome [3] | outcome [4] | max response [5] -16.8% | outcome [6] inactive [at 17.4 µM] | Potency [7] | Potency [8] | outcome [9] | Potency [10] | Potency [11] | Potency [12] | Potency [13] | Potency [14] | Potency [15]

COC(=O)C(CC1CCCC1)c1ccc(S(C)(=O)=O)cc1 (stereo not given)
inactive: outcome [1] | max response [2] 0.176% | outcome [3] | outcome [4] | max response [5] 2.5% | outcome [6] | Potency [7] | Potency [8] | outcome [9] | Potency [10] | Potency [11] | Potency [12] | Potency [13] | Potency [14] | Potency [15]
